B2AR arrestin – beta2AR (human) beta-arrestin recruitment activity. beta-arrestin recruitment to beta2AR, cell-based reporter. Potency, µM (doses to about 46.1 µM), for the others: at the highest dose activation, usual class: activators. actives 0.02% (n = 330,000). AID 492947; active = well fitted activation curve with a large enough effect; inconclusive = small, poorly fitted or top-dose-only effect;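 also: potency is read from the fitted curve at half-maximal effect; 0% = DMSO controls and full agonism = EC100 isoproterenol or metaproterenol; nearly all actives have a fitted effect of over 65% in size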
TSHR antagonist – human thyrotropin receptor antagonism; P16473; activity change, negative = inhibition, % at 11.5 µM; actives 0.2% (n = 330,000); TSHR-expressing cells, TSH-stimulated cAMP HTRF, 2 h; active compounds read low;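 active = activity change below a set negative limit, meaning inhibition stronger than a set level, cut at about -70% in these data; inconclusive = activity change between two set negative limits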; also: % is scaled to controls: 0 for no effect and ±100 for the full control effect
Target sequence (P16473 whole entry, looked up): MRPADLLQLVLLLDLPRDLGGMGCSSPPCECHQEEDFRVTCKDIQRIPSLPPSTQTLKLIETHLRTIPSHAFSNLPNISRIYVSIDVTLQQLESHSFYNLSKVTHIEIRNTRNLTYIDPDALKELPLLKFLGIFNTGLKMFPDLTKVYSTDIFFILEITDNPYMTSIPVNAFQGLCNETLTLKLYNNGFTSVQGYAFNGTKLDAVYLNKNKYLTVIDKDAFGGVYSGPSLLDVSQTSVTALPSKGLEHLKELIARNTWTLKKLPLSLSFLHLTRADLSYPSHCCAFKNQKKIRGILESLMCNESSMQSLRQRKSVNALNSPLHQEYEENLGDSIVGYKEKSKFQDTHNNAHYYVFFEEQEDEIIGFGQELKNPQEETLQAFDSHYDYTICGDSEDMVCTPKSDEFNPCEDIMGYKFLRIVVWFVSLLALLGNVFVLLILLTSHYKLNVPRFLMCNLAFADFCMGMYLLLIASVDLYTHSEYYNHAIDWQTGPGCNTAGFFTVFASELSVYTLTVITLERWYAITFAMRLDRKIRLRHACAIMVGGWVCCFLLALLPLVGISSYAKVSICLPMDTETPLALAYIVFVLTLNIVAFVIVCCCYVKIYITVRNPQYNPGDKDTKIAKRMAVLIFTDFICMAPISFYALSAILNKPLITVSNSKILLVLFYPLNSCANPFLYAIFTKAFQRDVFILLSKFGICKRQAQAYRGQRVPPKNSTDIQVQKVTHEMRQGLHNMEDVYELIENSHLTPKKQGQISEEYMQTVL
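TSHR-expressing cells, 200/well, pre-treated with compound, then stimulated with EC80 TSH (4nM final) for 2 hours at 37 deg C. cAMP measured by competitive HTRF: anti-cAMP cryptate antibody in lysis buffer plus cAMP-d2, read after 30 minutes at room temperature.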
D3 ag – agonists of human D3 dopamine receptor | P35462 | D3R DiscoveRx beta-arrestin cells, luminescence, 90 min | max activation, % | actives 0.58% (n = 410,000); in the data active = max activation above about 30%; also: 0% is about no effect
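Agonist-mode cell screen: cells plated at 1500/well and incubated overnight at 37 °C, then exposed to library compounds for 90 min at 37 °C. Detection reagent was added for 30–60 min at room temperature, and luminescence was read.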
D3 antag – D3 dopamine receptor (human) antagonism | D3R cells, DiscoveRx beta-arrestin luminescence, antagonist mode; active compounds read low | AID 652054 | P35462 | actives 2.5% (n = 360,000) | max response, negative = inhibition, %; in the data active = max response below about -50%; inconclusive = no clear call, values can overlap the other calls; also: % is scaled to controls: 0 for no effect and ±100 for the full control effect
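Cells plated overnight at 1500 cells/well, then exposed to library compounds with dopamine controls for 90 minutes at 37 degrees C. DiscoveRx reagent added for 30–60 minutes at room temperature; luminescence read, quantitative HTS format.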
An asterisk follows results filed as active; ? = inconclusive; . = no result shown. Rows were chosen to be rich in hits. Some 2.9% of all compounds tested hit in one or more screens of this group.

SMILES	B2AR arrestin	TSHR antagonist	D3 ag	D3 antag
CC(=O)c1cccc(-c2ccnc3c2CC(C(=O)NCc2ccco2)O3)c1 (stereo not given)	.	.	-21	-70*
CCOc1ccc(CN2CCN(C(=O)c3ccccc3)CC2)cc1	-1%	-3	-15	-80*
COc1ccc(-c2nc3c4c(ncn3n2)-c2ccccc2CC42CCCC2)cc1	-1%	-1	-6	5
COc1cc(Cl)c(NS(=O)(=O)c2ccc(-c3coc(C)n3)cc2)c(OC)c1	.	.	2	.
COc1ccc(-n2c(=O)c3ccc(C(=O)NCc4ccc(C)cc4)cc3n(CC(=O)Nc3ccc(F)cc3)c2=O)cc1	.	.	5	.
CSc1ccc(CN2CCN(Cc3ccccc3)C(CCO)C2)cc1 (stereo not given)	-1%	-2	-23	?
CNC(=O)N(O)C1N(/N=C/c2ccc(N(C)C)cc2)C(=S)SC1(C)C (stereo not given)	0%	3	-1	-24
O=C(O)c1ccc(C2CCCCC2)cn1	0%	3	-9	-95*
C/C(=N\NC(=O)c1ccc2c(c1)OCO2)c1ccc2c(c1)OCO2	0%	3	-2	-55*
COc1ccc(OCCN2CCN(C(=O)c3ccc(OC)c(OC)c3)CC2)cc1	0%	10	112*	9
CN1CCCN(C2C3CC4CC(C3)CC2C4)CC1 (stereo not given)	1%	-2	-4	-92*
Cc1ccc(-n2cc(CCCCCCCCC(=O)O)nn2)cc1	-2%	-14	30*	2
Cc1cc(C(=O)NCCCn2ccnc2)sc1-c1ccccc1	0%	12	-58	-70*
CCN1/C(=C/c2ccc3ccccc3[n+]2CC)C=Cc2ccccc21	11%	?	-10	-52*
COc1ccc(CN(C(=S)Nc2ccccc2)C2CC(=O)N(c3ccc(F)cc3)C2=O)cc1 (stereo not given)	7%	-36	-6	-13
COc1cccc(NC(=S)N(CCc2ccc(OC)c(OC)c2)Cc2ccccn2)c1	0%	0	-19	-53*
COc1ccccc1C1CCN(Cc2ccc(Cl)c(Cl)c2)CC1	-1%	1	-49	-79*
COc1ccc(N=C2S/C(=C\c3ccc(Cl)c([N+](=O)[O-])c3)C(=O)N2CCN(C)C)cc1	0%	-23	-4	-128*
C/C=C(/C)C(=O)OC1CC(C)(C)C[C@H]2C3=CC[C@@H]4[C@@]5(C)CCC(O[C@@H]6O[C@@H](C(=O)O)[C@@H](O)C(O[C@@H]7OC[C@H](O)[C@@H](O)[C@@H]7O[C@@H]7OC(CO)C(O)[C@@H](O)[C@@H]7O)C6O[C@@H]6OC(CO)C(O)C(O)C6O)[C@@](C)(CO)[C@@H]5CC[C@]4(C)[C@]3(C)CC(O)[C@@]12CO (stereo not given in full)	0%	-15	22	-23
COc1ccc(OC)c(NC(=O)C2(C)CCN2Cc2ccccc2OC(F)F)c1 (stereo not given)	.	.	92*	43
COc1ccc(C(=O)CN2CCN(S(=O)(=O)c3ccc(F)cc3)CC2)cc1	.	.	-14	.
O=C(Cn1[nH]c(=O)c2ccccc2c1=O)NC1CCN(Cc2ccccc2)CC1	0%	-2	-8	-72*
O=C(O)c1cccc(N2C(=O)C=CC2=O)c1	.	.	8	-7
NC(=O)c1cccc(-c2ccnc3c2CC(C(=O)NCCc2ccccc2)O3)c1 (stereo not given)	.	.	-1	2
O=C(NCCCN1CCOCC1)c1cccc(S(=O)(=O)N2CCc3ccccc3C2)c1	0%	-4	-17	-57*
SMILES	B2AR arrestin	TSHR antagonist	D3 ag	D3 antag
CN(Cc1ccccc1)S(=O)(=O)c1cc(Br)cc2c1N(C(=O)C1CC1)CC2	.	.	-1	.
C=CCNc1nc(NCC)nc(N2CCOCC2)n1	-1%	10	12	0
CC(=O)c1cccc(NC(=O)c2ccc(-n3c(C)nnc3C)cc2)c1	.	.	5	.
CC(C)(C)NC(=O)C1CCN(c2nc3ccccc3nc2C(F)(F)F)CC1	.	.	3	.
CCOC(=O)C1(CCOc2ccccc2)CCN(Cc2cccc(OC)c2O)CC1	0%	-113*	-14	-24
OCC1(CC2CCCCO2)CCN(Cc2nc3ccccc3[nH]2)CC1 (stereo not given)	0%	-10	-5	-2
O=C(NC(c1ccc(Cl)cc1)c1ccccn1)C1CCN(CCOc2ccc(Cl)cc2Cl)CC1 (stereo not given)	.	.	-11	-77*
COc1ccc(NC(=O)CCN2CCC(C)CC2)cc1	0%	5	-6	-76*
COc1ccc2cc1Oc1ccc(cc1)C[C@H]1c3c(cc(OC)c4c3Oc3c(ccc5c3[C@H](C2)N(C)CC5)O4)CCN1C	0%	7	-6	11
CC(=O)OCCCNc1cc(Sc2nc3ccccc3s2)c2nonc2c1[N+](=O)[O-]	0%	-4	-17	-78*
CCCCN1Cc2ccccc2Oc2cc(Br)ccc2S1(=O)=O	0%	-18	-19	7
CNC(=S)N/N=C(\C)c1ccc(Cl)s1	18µM*	29	3	4
CNC(=O)/C(C#N)=C/c1cn(CC(=O)NCc2ccco2)c2ccccc12	0%	11	-6	-3
COc1cccc(OC)c1OCCCOc1c(OC)cccc1OC	0%	-5	-2	-4
CCCSc1ncc(Cl)c(C(=O)N2CCN(c3ccc(OC)cc3)CC2)n1	.	.	-7	.
CCN(CC)CCCNC(=O)c1sc2nc3n(c(=O)c2c1C)CCCCC3	.	.	-12	.
Cc1oc(-c2ccc(Cl)cc2)nc1CSCC(=O)NC1CCN(Cc2ccccc2)CC1	0%	3	-30	-76*
CCC[C@@H](CN1CCC[C@H]1CN1C(N)=NC[C@@H]1Cc1ccccc1)N1C[C@@H](Cc2ccccc2)N(CCc2ccc(Cl)c(Cl)c2)C1=N	0%	5	-46	-87*
O=C(NC(CSCc1ccccc1)C(=O)N/N=C/c1ccc(O)cc1O)c1ccc([N+](=O)[O-])cc1 (stereo not given)	0%	-10	50*	20
CCc1ccc2ncc(S(=O)(=O)c3ccc(C)c(C)c3)c(N3CCCC3)c2c1	3%	1	-2	-56*
COc1cccc(NC(=O)CCNC(=O)Cn2cnc3ccccc3c2=O)c1	.	.	-12	.
CC(O)[C@H]1CC[C@H]2[C@@H]3CC[C@@H]4C[C@@H](O)CC[C@]4(C)[C@H]3CC[C@]12C (stereo not given in full)	.	.	13	.
O=C(NCCc1ccccc1)C1CCN(Cc2cc3ccccc3n2Cc2ccccc2)CC1	.	.	-16	.
Cc1cccc2c1cnn2C(=O)CCC(=O)N1CCC(C)CC1	0%	13	1	-57*
COc1ccc(NS(=O)(=O)c2cccc(C(=O)N/N=C/c3cccs3)c2)cc1	-3%	21	-18	-52*
SMILES	B2AR arrestin	TSHR antagonist	D3 ag	D3 antag
Cc1ccsc1/C=N/N=C/c1sccc1C	-5%	-14	2	0
CCOC(=O)C1CCN(C(=O)Cn2c(=O)oc3cc(S(=O)(=O)N4CCC(C)CC4)ccc32)CC1	.	.	-7	.
Cc1ccc(S(=O)(=O)N[C@H](CNCc2ccccc2)C(C)C)cc1	.	.	-17	-91*
COc1ccccc1-c1cc(C(=O)N/N=C/c2cccs2)c2ccccc2n1	0%	1	-31	-78*
C=CCn1c(C(C)NC(=O)C(C)(C)C)nc2ccccc21 (stereo not given)	0%	-5	16	-52*
COc1cccc(NC(=O)c2c(C)oc3nc(C)nc(N4CCCC4)c23)c1	.	.	1	.
CC(C)(C)c1ccc(C(=O)CCCN2CCC(OC(c3ccccc3)c3ccccc3)CC2)cc1	.	-10	.	.
CCOc1ccccc1CNCCN1CCOCC1	0%	20	-7	-13
